# Experimental data as given in ChEMBL document CHEMBL2218924, “A broad activity screen in support of a chemogenomic map for kinase signalling research and drug discovery” (Biochem J, 2013).
# Molecular target: T1, Dual specificity mitogen-activated protein kinase kinase 7 (Homo sapiens) (UniProt O14733)
# T1 sequence (whole entry): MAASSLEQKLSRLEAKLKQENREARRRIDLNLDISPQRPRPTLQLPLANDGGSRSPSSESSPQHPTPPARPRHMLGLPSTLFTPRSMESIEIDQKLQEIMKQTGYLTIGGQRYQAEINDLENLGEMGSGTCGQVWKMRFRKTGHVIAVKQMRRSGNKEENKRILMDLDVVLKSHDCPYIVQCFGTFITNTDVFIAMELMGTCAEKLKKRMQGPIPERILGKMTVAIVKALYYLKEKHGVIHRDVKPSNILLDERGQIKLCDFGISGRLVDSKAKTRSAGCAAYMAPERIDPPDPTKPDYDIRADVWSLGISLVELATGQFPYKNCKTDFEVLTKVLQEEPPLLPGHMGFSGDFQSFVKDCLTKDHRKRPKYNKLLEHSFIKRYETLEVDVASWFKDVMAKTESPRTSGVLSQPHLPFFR
# Details: at 1 µM
row,SMILES,residual activity [%]
1,N#C/C(=C(\N)Sc1ccc(N)cc1)c1ccccc1C(F)(F)F,88
2,CO[C@H]1C[C@@H]2CC[C@@H](C)[C@@](O)(O2)C(=O)C(=O)N2CCCC[C@H]2C(=O)O[C@H]([C@H](C)C[C@@H]2CC[C@@H](O)[C@H](OC)C2)CC(=O)[C@H](C)/C=C(\C)[C@@H](O)[C@@H](OC)C(=O)[C@H](C)C[C@H](C)/C=C/C=C/C=C/1C,102
3,Cc1nc(-c2ccccc2)c(-c2ccncc2)o1,100
4,CC(=O)c1ccc(N2CCOCC2)cc1O,104
5,Cc1nc2cc3nc(-c4cccs4)cnc3cc2n1C,109
6,Nc1n[nH]c2nnc(-c3c(-c4ccccc4)nn4ccccc34)cc12,88
7,CCN(CC)CCCCN1c2ccccc2Oc2ccc(Cl)cc21,120
8,Cn1cnc2cc3c(Nc4cccc(Br)c4)ncnc3cc21,96
9,CO[C@H]1[C@@H](OC)C[C@H](C)[C@@H](OC)C2=CC(=O)C=C(NC(=O)/C(C)=C/C=C/[C@H](OC)[C@@H](OC(N)=O)/C(C)=C/[C@@H]1C)C2=O,92
10,CN(C)c1ccc(/C=C2\C(=O)Nc3ccccc32)cc1,91
11,COc1ccc(S(=O)(=O)N(CCO)c2ccccc2CN(C)C/C=C/c2ccc(Cl)cc2)cc1,101
12,O=Nc1c(-c2c(O)[nH]c3ccccc23)[nH]c2ccccc12,52
13,O=C1NC(=O)/C(=C/c2ccc3c(c2)OC(F)(F)O3)S1,96
14,COc1cc2ncnc(N3CCN(C(=O)Nc4ccc(Oc5ccccc5)cc4)CC3)c2cc1OC,144
15,Oc1ccc(-c2nc(-c3ccc(F)cc3)c(-c3ccncc3)[nH]2)cc1,80
16,N#Cc1cnc2cnc(NCc3cccnc3)cc2c1Nc1ccc(F)c(Cl)c1,83
17,CNc1cc2c(Nc3cccc(Br)c3)ncnc2cn1,100
18,O=C1NC(=O)c2cc(Nc3ccc(F)cc3)c(Nc3ccc(F)cc3)cc21,98

row,SMILES,residual activity [%]
1,COc1cccc(-c2cc(=O)c3ccccc3o2)c1N,106
2,Cc1cccc(-c2[nH]c(C(C)(C)C)nc2-c2ccc3c(c2)OCO3)n1,107
3,c1ccc(-c2n[nH]c3c2oc2ccccc23)cc1,87
4,Ic1cccc(CSc2nnc(-c3ccncc3)o2)c1,70
5,CO[C@@H]1[C@H](N(C)C(=O)c2ccccc2)C[C@H]2O[C@]1(C)n1c3ccccc3c3c4c(c5c6ccccc6n2c5c31)C(=O)NC4,111
6,NC(=O)c1ccc2[nH]c(-c3ccc(Oc4ccc(Cl)cc4)cc3)nc2c1,94
7,O=C1Nc2cc(Br)ccc2/C1=C1/Nc2ccccc2/C1=N\O,80
8,COc1cc2ncnc(Nc3ccc(Oc4ccccc4)cc3)c2cc1OC,87
9,CCOc1cc2ncnc(Nc3cccc(Br)c3)c2cc1OCC,91
10,O=c1cc(-c2cccc3c2Sc2ccccc2S3)oc(N2CCOCC2)c1,106
11,c1ccc2c(-c3ccncc3)c[nH]c2c1,101
12,Nc1cccc(-c2cc3c(Oc4cccc(O)c4)ncnc3[nH]2)c1,80
13,Nc1nc(Nc2ccc(S(N)(=O)=O)cc2)nn1C(=S)Nc1c(F)cccc1F,65
14,CC(C)n1cnc2c(NCc3ccccc3)nc(NCCCO)nc21,91
15,O=C1NC(=O)/C(=C\c2ccc3nccnc3c2)S1,96
16,O=C(O)c1ccc2c3c1cccc3c(=O)n1c3ccccc3nc21,87
17,COc1cc2ncnc(Nc3ccc(O)c(Br)c3)c2cc1OC,119

# Molecular target: T1, Dual specificity mitogen-activated protein kinase kinase 7 (Homo sapiens)
# Details: at 10 µM
row,SMILES,residual activity [%]
1,N#C/C(=C(\N)Sc1ccc(N)cc1)c1ccccc1C(F)(F)F,96
2,CO[C@H]1C[C@@H]2CC[C@@H](C)[C@@](O)(O2)C(=O)C(=O)N2CCCC[C@H]2C(=O)O[C@H]([C@H](C)C[C@@H]2CC[C@@H](O)[C@H](OC)C2)CC(=O)[C@H](C)/C=C(\C)[C@@H](O)[C@@H](OC)C(=O)[C@H](C)C[C@H](C)/C=C/C=C/C=C/1C,102
3,Cc1nc(-c2ccccc2)c(-c2ccncc2)o1,103
4,CC(=O)c1ccc(N2CCOCC2)cc1O,96
5,Cc1nc2cc3nc(-c4cccs4)cnc3cc2n1C,110
6,Nc1n[nH]c2nnc(-c3c(-c4ccccc4)nn4ccccc34)cc12,70
7,CCN(CC)CCCCN1c2ccccc2Oc2ccc(Cl)cc21,118
8,Cn1cnc2cc3c(Nc4cccc(Br)c4)ncnc3cc21,74
9,CO[C@H]1[C@@H](OC)C[C@H](C)[C@@H](OC)C2=CC(=O)C=C(NC(=O)/C(C)=C/C=C/[C@H](OC)[C@@H](OC(N)=O)/C(C)=C/[C@@H]1C)C2=O,88
10,CN(C)c1ccc(/C=C2\C(=O)Nc3ccccc32)cc1,84
11,COc1ccc(S(=O)(=O)N(CCO)c2ccccc2CN(C)C/C=C/c2ccc(Cl)cc2)cc1,73
12,O=Nc1c(-c2c(O)[nH]c3ccccc23)[nH]c2ccccc12,7
13,O=C1NC(=O)/C(=C/c2ccc3c(c2)OC(F)(F)O3)S1,99
14,COc1cc2ncnc(N3CCN(C(=O)Nc4ccc(Oc5ccccc5)cc4)CC3)c2cc1OC,111
15,Oc1ccc(-c2nc(-c3ccc(F)cc3)c(-c3ccncc3)[nH]2)cc1,57
16,N#Cc1cnc2cnc(NCc3cccnc3)cc2c1Nc1ccc(F)c(Cl)c1,74
17,CNc1cc2c(Nc3cccc(Br)c3)ncnc2cn1,93
18,O=C1NC(=O)c2cc(Nc3ccc(F)cc3)c(Nc3ccc(F)cc3)cc21,97

row,SMILES,residual activity [%]
1,COc1cccc(-c2cc(=O)c3ccccc3o2)c1N,84
2,Cc1cccc(-c2[nH]c(C(C)(C)C)nc2-c2ccc3c(c2)OCO3)n1,83
3,c1ccc(-c2n[nH]c3c2oc2ccccc23)cc1,67
4,Ic1cccc(CSc2nnc(-c3ccncc3)o2)c1,94
5,CO[C@@H]1[C@H](N(C)C(=O)c2ccccc2)C[C@H]2O[C@]1(C)n1c3ccccc3c3c4c(c5c6ccccc6n2c5c31)C(=O)NC4,135
6,NC(=O)c1ccc2[nH]c(-c3ccc(Oc4ccc(Cl)cc4)cc3)nc2c1,103
7,O=C1Nc2cc(Br)ccc2/C1=C1/Nc2ccccc2/C1=N\O,93
8,COc1cc2ncnc(Nc3ccc(Oc4ccccc4)cc3)c2cc1OC,81
9,CCOc1cc2ncnc(Nc3cccc(Br)c3)c2cc1OCC,72
10,O=c1cc(-c2cccc3c2Sc2ccccc2S3)oc(N2CCOCC2)c1,82
11,c1ccc2c(-c3ccncc3)c[nH]c2c1,94
12,Nc1cccc(-c2cc3c(Oc4cccc(O)c4)ncnc3[nH]2)c1,70
13,Nc1nc(Nc2ccc(S(N)(=O)=O)cc2)nn1C(=S)Nc1c(F)cccc1F,16
14,CC(C)n1cnc2c(NCc3ccccc3)nc(NCCCO)nc21,75
15,O=C1NC(=O)/C(=C\c2ccc3nccnc3c2)S1,88
16,O=C(O)c1ccc2c3c1cccc3c(=O)n1c3ccccc3nc21,46
17,COc1cc2ncnc(Nc3ccc(O)c(Br)c3)c2cc1OC,94
